# A number with no mark means an inactive call. Records with an inconclusive call do not appear. Where a call stands in place of a potency, no number is given. Calls of active or inactive are those of the source. Calls follow the shape of the dose curve; as a rule, active = well fitted curve in the direction sought with a large enough effect in the repeat runs; inconclusive = weak or mixed curves; inactive = no such curve, though single readings can be large; an effect the other way counts as inactive or inconclusive.
# Tests used:
# [1] = qHTS RealTime-Glo MT Cell Viability Assay in HepG2 cells - 24 hour (AID 1224867); also: nearly all actives have a fitted effect of over 50% in size
# Method in brief: (§1)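 Viability was tracked continuously by NanoLuc luminescence from prosubstrate reduced by living HepG2 cells, at successive time points over 40 h of compound exposure. Cells with reagent were preincubated 5 h at 37 °C before compound addition.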
# [2] = qHTS RealTime-Glo MT Cell Viability Assay in HEK293 cells - 32 hour (AID 1224868); also: nearly all actives have a fitted effect of over 50% in size; also: potency is read from the fitted curve at half-maximal effect
# Method in brief: (§2)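 Viability tracked continuously by luminescence as live cells reduce a prosubstrate for NanoLuc; HEK293 cells preincubated 5 h, compound-treated at 37 C, and read at 0, 8, 16, 24, 32 and 40 h.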
# [3] = A CellTox Green Cytotoxicity Assay to monitor cytotoxicity in HEK293 cells - 0 hour (AID 1224869); also: nearly all actives have a fitted effect of over 50% in size
# Method in brief: (§3)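 Each value comes from one timepoint of a single continuous run in which HEK293 cells with CellTox Green were exposed to compound for up to 40 h at 37 C, dye fluorescence rising with cell death.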
# [4] = qHTS RealTime-Glo MT Cell Viability Assay in HepG2 cells - 40 hour (AID 1224870); also: nearly all actives have a fitted effect of over 50% in size
# Method in brief: (§4)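 HepG2 cells (600/well) mixed with RealTime-Glo MT reagent, settled 5 h at 37 C/5% CO2 before compound addition. Nonlytic NanoLuc luminescence from viable-cell prosubstrate reduction read repeatedly during 40 h treatment at 37 C.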
# [5] = A CellTox Green Cytotoxicity Assay to monitor cytotoxicity in HEK293 cells - 40 hour (AID 1224871); also: nearly all actives have a fitted effect of over 45% in size
# Method in brief: as §3
# [6] = qHTS RealTime-Glo MT Cell Viability Assay in HEK293 cells - 16 hour (AID 1224872); also: nearly all actives have a fitted effect of over 50% in size; also: potency is read from the fitted curve at half-maximal effect
# Method in brief: as §2
# [7] = qHTS RealTime-Glo MT Cell Viability Assay in HepG2 cells - 8 hour (AID 1224873); also: nearly all actives have a fitted effect of over 55% in size
# Method in brief: as §4
# [8] = qHTS RealTime-Glo MT Cell Viability Assay in HEK293 cells - 40 hour (AID 1224874); conditions: RealTime-Glo luminescence; max response: hits give low values; also: nearly all actives have a fitted effect of over 50% in size; also: potency is read from the fitted curve at half-maximal effect
# Method in brief: (§5)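 qHTS format; HEK293 cells with NanoLuc/prosubstrate reagent, 37 C/5% CO2 for 5 h pre-dosing; compounds 23 nL in DMSO; luminescence at each time point reflects viable cells.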
# [9] = A CellTox Green Cytotoxicity Assay to monitor cytotoxicity in HEK293 cells - 24 hour (AID 1224875); also: series mostly up to about 77 µM; nearly all actives have a fitted effect of over 45% in size
# Method in brief: as §3
# [10] = A CellTox Green Cytotoxicity Assay to monitor cytotoxicity in HepG2 cells - 16 hour (AID 1224876); also: nearly all actives have a fitted effect of over 45% in size
# Method in brief: (§6)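 Continuous culture of HepG2 cells with a membrane-impermeant DNA dye; rising fluorescence marks dead cells. Compound exposure lasted up to 40 h at 37 C, with reads every 8 h from 0 h.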
# [11] = qHTS RealTime-Glo MT Cell Viability Assay in HepG2 cells - 32 hour (AID 1224877); also: nearly all actives have a fitted effect of over 55% in size
# Method in brief: as §1
# [12] = A CellTox Green Cytotoxicity Assay to monitor cytotoxicity in HepG2 cells - 24 hour (AID 1224878); also: nearly all actives have a fitted effect of over 45% in size
# Method in brief: as §6
# [13] = A CellTox Green Cytotoxicity Assay to monitor cytotoxicity in HepG2 cells - 40 hour (AID 1224879); also: nearly all actives have a fitted effect of over 40% in size
# Method in brief: as §6
# [14] = qHTS RealTime-Glo MT Cell Viability Assay in HEK293 cells - 0 hour (AID 1224880)
# Method in brief: as §5
# [15] = A CellTox Green Cytotoxicity Assay to monitor cytotoxicity in HEK293 cells - 32 hour (AID 1224881); also: nearly all actives have a fitted effect of over 40% in size
# Method in brief: as §3
# [16] = A CellTox Green Cytotoxicity Assay to monitor cytotoxicity in HepG2 cells - 0 hour (AID 1224882); also: nearly all actives have a fitted effect of over 35% in size
# Method in brief: as §6
# [17] = A CellTox Green Cytotoxicity Assay to monitor cytotoxicity in HepG2 cells - 32 hour (AID 1224883); also: nearly all actives have a fitted effect of over 50% in size
# Method in brief: as §6
# [18] = qHTS RealTime-Glo MT Cell Viability Assay in HepG2 cells - 16 hour (AID 1224885); also: nearly all actives have a fitted effect of over 50% in size
# Method in brief: as §1
# [19] = qHTS RealTime-Glo MT Cell Viability Assay in HEK293 cells - 24 hour (AID 1224886); also: nearly all actives have a fitted effect of over 50% in size; also: potency is read from the fitted curve at half-maximal effect
# Method in brief: as §2
# [20] = A CellTox Green Cytotoxicity Assay to monitor cytotoxicity in HEK293 cells - 8 hour (AID 1224884); also: nearly all actives have a fitted effect of over 35% in size
# Method in brief: as §3
compound,measurement,setting,value
CCc1nccnc1C,outcome,[1],inactive
same,Potency,[2],inactive
same,Potency,[3],inactive
same,outcome,[4],inactive
same,Potency,[5],inactive
same,Potency,[6],inactive
same,outcome,[7],inactive
same,max response,[8],6.93%
same,Potency,[9],inactive
same,Potency,[10],inactive
same,outcome,[11],inactive
same,Potency,[12],inactive
same,Potency,[13],inactive
same,outcome,[14],inactive
same,Potency,[15],inactive
same,Potency,[16],inactive
same,Potency,[17],inactive
same,outcome,[18],inactive
same,Potency,[19],inactive
CCCCCCCC/C=C\CCCCCCCC(=O)OC[C@@H](O)[C@H]1OC[C@H](O)[C@H]1O,outcome,[1],inactive
same,Potency,[2],inactive
same,Potency,[3],inactive
same,outcome,[4],inactive
same,Potency,[5],inactive
same,Potency,[6],inactive
same,outcome,[7],inactive
same,max response,[8],7.57%
same,Potency,[9],inactive
same,Potency,[10],inactive
same,outcome,[11],inactive
same,Potency,[12],inactive
same,Potency,[13],inactive
same,outcome,[14],inactive
same,Potency,[15],inactive
same,Potency,[16],inactive
same,Potency,[17],inactive
same,Potency,[20],inactive
same,outcome,[18],inactive
same,Potency,[19],inactive
CCCCC/C=C/CC(=O)OC,outcome,[1],inactive
same,Potency,[2],inactive
same,Potency,[3],inactive
same,outcome,[4],inactive
same,Potency,[5],inactive
same,Potency,[6],inactive
same,outcome,[7],inactive
same,max response,[8],-0.743%
same,Potency,[9],inactive
same,Potency,[10],inactive
same,outcome,[11],inactive
same,Potency,[12],inactive
same,Potency,[13],inactive
same,outcome,[14],inactive
same,Potency,[16],inactive
same,Potency,[17],inactive
same,Potency,[20],inactive
same,outcome,[18],inactive
same,Potency,[19],inactive
CO[Si](CCCS)(OC)OC,outcome,[1],inactive
same,Potency,[2],inactive
same,Potency,[3],inactive
same,outcome,[4],inactive
same,Potency,[5],inactive
same,Potency,[6],inactive
same,outcome,[7],inactive
same,max response,[8],0.328%
same,Potency,[9],inactive
same,Potency,[10],inactive
same,outcome,[11],inactive
same,Potency,[12],inactive
same,Potency,[13],inactive
same,outcome,[14],inactive
same,Potency,[16],inactive
same,Potency,[17],inactive
same,Potency,[20],inactive
same,outcome,[18],inactive
same,Potency,[19],inactive
O=c1cc(O)c(Cl)c[nH]1,outcome,[1],inactive
same,Potency,[2],inactive
same,Potency,[3],inactive
same,outcome,[4],inactive
same,Potency,[5],inactive
same,Potency,[6],inactive
same,outcome,[7],inactive
same,max response,[8],4.88%
same,Potency,[9],inactive
same,Potency,[10],inactive
same,outcome,[11],inactive
same,Potency,[12],inactive
same,Potency,[13],inactive
same,outcome,[14],inactive
same,Potency,[15],inactive
same,Potency,[16],inactive
same,Potency,[17],inactive
same,Potency,[20],inactive
same,outcome,[18],inactive
same,Potency,[19],inactive
CCN(CCC#N)c1ccccc1,outcome,[1],inactive
same,Potency,[2],inactive
same,Potency,[3],inactive
same,outcome,[4],inactive
same,Potency,[5],inactive
same,Potency,[6],inactive
same,outcome,[7],inactive
same,max response,[8],2.36%
same,Potency,[9],inactive
same,Potency,[10],inactive
same,outcome,[11],inactive
same,Potency,[12],inactive
same,Potency,[13],inactive
same,outcome,[14],inactive
same,Potency,[15],inactive
same,Potency,[16],inactive
same,Potency,[17],inactive
same,outcome,[18],inactive
same,Potency,[19],inactive
CC(C)(c1ccc(Oc2ccc3c(c2)C(=O)OC3=O)cc1)c1ccc(Oc2ccc3c(c2)C(=O)OC3=O)cc1,outcome,[1],inactive
same,Potency,[2],inactive
same,Potency,[3],inactive
same,outcome,[4],inactive
same,Potency,[5],inactive
same,Potency,[6],inactive
same,outcome,[7],inactive
same,max response,[8],19.4%
same,Potency,[9],inactive
same,Potency,[10],inactive
same,outcome,[11],inactive
same,Potency,[12],inactive
same,Potency,[13],inactive
same,outcome,[14],inactive
same,Potency,[15],inactive
same,Potency,[16],inactive
same,Potency,[17],inactive
same,outcome,[18],inactive
same,Potency,[19],inactive
CO[Si](CCCCl)(OC)OC,outcome,[1],inactive
same,Potency,[2],inactive
same,Potency,[3],inactive
same,outcome,[4],inactive
same,Potency,[5],inactive
same,Potency,[6],inactive
same,outcome,[7],inactive
same,max response,[8],28.4%
same,Potency,[9],inactive
same,Potency,[10],inactive
same,outcome,[11],inactive
same,Potency,[12],inactive
same,Potency,[13],inactive
same,outcome,[14],inactive
same,Potency,[16],inactive
same,Potency,[17],inactive
same,Potency,[20],inactive
same,outcome,[18],inactive
same,Potency,[19],inactive
Cc1nc2n(c(=O)c1CCN1CCC(C(=O)c3ccc(F)cc3)CC1)CCS2,outcome,[1],inactive
same,Potency,[2],5.35 µM (active)
same,Potency,[3],inactive
same,outcome,[4],inactive
same,Potency,[5],inactive
same,Potency,[6],9.52 µM (active)
same,outcome,[7],inactive
same,Potency,[8],6.01 µM (active)
same,Potency,[9],inactive
same,Potency,[10],inactive
same,outcome,[11],inactive
same,Potency,[12],inactive
same,Potency,[13],inactive
same,outcome,[14],inactive
same,Potency,[15],inactive
same,Potency,[16],inactive
same,Potency,[17],inactive
same,outcome,[18],inactive
same,Potency,[19],5.35 µM (active)
CCCOCCOCCOCCO,outcome,[1],inactive
same,Potency,[2],inactive
same,Potency,[3],inactive
same,outcome,[4],inactive
same,Potency,[5],inactive
same,Potency,[6],inactive
same,outcome,[7],inactive
same,max response,[8],-22.3%
same,Potency,[9],inactive
same,Potency,[10],inactive
same,outcome,[11],inactive
same,Potency,[12],inactive
same,Potency,[13],inactive
same,outcome,[14],inactive
same,Potency,[15],inactive
same,Potency,[16],inactive
same,Potency,[17],inactive
same,Potency,[20],inactive
same,outcome,[18],inactive
same,Potency,[19],inactive
CC(C)CCC(=O)CCC(C)C,outcome,[1],inactive
same,Potency,[2],inactive
same,Potency,[3],inactive
same,outcome,[4],inactive
same,Potency,[5],inactive
same,Potency,[6],inactive
same,outcome,[7],inactive
same,max response,[8],1.42%
same,Potency,[9],inactive
same,Potency,[10],inactive
same,outcome,[11],inactive
same,Potency,[12],inactive
same,Potency,[13],inactive
same,outcome,[14],inactive
same,Potency,[15],inactive
same,Potency,[16],inactive
same,Potency,[17],inactive
same,outcome,[18],inactive
same,Potency,[19],inactive
O=S1(=O)CCCC1,outcome,[1],inactive
same,Potency,[2],inactive
same,Potency,[3],inactive
same,outcome,[4],inactive
same,Potency,[5],inactive
same,Potency,[6],inactive
same,outcome,[7],inactive
same,max response,[8],9.26%
same,Potency,[9],inactive
same,Potency,[10],inactive
same,outcome,[11],inactive
same,Potency,[12],inactive
same,Potency,[13],inactive
same,outcome,[14],inactive
same,Potency,[15],inactive
same,Potency,[16],inactive
same,Potency,[17],inactive
same,outcome,[18],inactive
same,Potency,[19],inactive

# Reference: PubChem BioAssay (Tox21)
